Experimental data taken from ChEMBL document CHEMBL3988442, “University of Dundee, Small-Polar-MMV Screening Library” (2021).
Screen size: about 53,000 compounds; about 900 (1.7%) showed an effect of 50% or more. For the sample, strong results were picked, then their nearest neighbours and some compounds at random.

Each compound was assayed on Mycobacterium tuberculosis (assay: Cornell - Phenotypic assay to identify agents that inhibit growth of Mycobacterium tuberculosis). Settings: 10 mM as filed; unlikely as a test dose.
Type: functional
Design: scale not given: direction of the effect not stated beside the values

Structure (SMILES)	Percent Effect [%]
CC(C)(C)S(=O)(=O)c1ccc(N2CCC(n3cncn3)CC2)cn1	-14.59
Oc1nc(N2CCOCC2)nc2c1CCN(Cc1cccc(F)c1)CC2	-50.2
CC(C)CN1Cc2cccc(NC(=O)Cc3ccon3)c2C1	8.389
Cc1ccc(C)c(CNC(=O)NC(C)(C(=O)O)c2ccco2)c1 (stereo not drawn)	50.37
COc1ccc(C2CNCCN2C(=O)c2cccc3cccnc23)cc1 (stereo not drawn)	-23.3
COc1ccc(S(=O)(=O)N2CCCC3(CCCN3S(C)(=O)=O)C2)cc1 (stereo not drawn)	103.2
Cc1cc(N2CCC(CO)(CC3CCCCO3)CC2)nc2ccccc12 (stereo not drawn)	-1.855
CC(C)NC(=O)C1(Cc2ccccc2-c2cncnc2)CCCNC1 (stereo not drawn)	-1.5
CN(Cc1nccs1)c1nc(-c2ccccn2)nc2c1CCNCC2	28.38
O=C(NCCC1COc2ccccc2O1)c1ccc(N2CC(O)C2)nc1 (stereo not drawn)	-14.99
Cc1cc(NCCS(C)(=O)=O)nc2cc3c(cc12)CCC3	21.34
COc1ccc2c(c1)OCC(Cc1ccc(C)nc1N)C2 (stereo not drawn)	9.156
CCc1cn[nH]c1C1CCN(c2cc(C)c3cccc(OC)c3n2)CC1	57.17
CC(C)c1nccc(C2CC(=O)Nc3n[nH]c(C4CCC4)c32)n1 (stereo not drawn)	28.48
CN1CCN(C(=O)c2cc(-c3ccco3)cs2)CC1	25.84
N[C@@H](Cc1ccccc1)c1nnc(S(=O)(=O)Cc2ccccc2)o1	-19.29
COCC(=O)N1CCc2ncc(Cn3cncn3)n2CC1	12.01
CC(=O)N1CCCC1CCc1ccnc(-c2cncnc2)c1 (stereo not drawn)	56.86
COC(=O)[C@H](CCSC)NC(=O)Cc1c(C)nn(-c2ccccc2)c1C	83.92
Cc1nc2ccc(C(=O)N3C[C@@H](O)[C@H](N4CCCC4)C3)cc2[nH]1	1.956
CNC(=O)C1CN(Cc2ccc(C#N)cc2F)c2ccccc2O1 (stereo not drawn)	105.9
CN(C)c1ccc(C(=O)NCCCc2ccccn2)cn1	-1.76
CSCCC1c2nc[nH]c2CCN1Cc1ccccc1C(F)(F)F (stereo not drawn)	2.921
CCC(O)Cn1nc(-c2ccc(C(=O)O)cc2)cc1-c1ccc(F)cc1 (stereo not drawn)	43.49
Cn1nnc(NCc2ccc(-c3ccc(Br)cc3)o2)n1	60.92
CCOC(=O)c1cc(C(C)(O)CCC=C(C)C)on1 (stereo not drawn)	106.6

Structure (SMILES)	Percent Effect [%]
CCOC(=O)C(C)NC(=O)CCc1ccc(F)cc1 (stereo not drawn)	12.11
COc1cccc(S(=O)(=O)NC(=O)CCC2CCCC2)c1	12.89
Cc1ccc(CNCc2cccc(NC(=O)CCN3CCOCC3)c2)s1	14.02
CN(C)Cc1cc(=O)n2c(n1)CN(C(=O)c1ccc[nH]1)CCC2.O=C(O)C(F)(F)F	-35.4
Cn1cc(NC(=O)Cn2c(CS(C)(=O)=O)nc3ccccc32)cn1	-19.06
Cn1cccc1CN(C(=O)Cc1cccs1)C1CC1	91.3
CCC(=O)Nc1ccc2c(c1)C1(CCOCC1)CN2CCF.O=C(O)C(F)(F)F	2.387
O=C(Nc1cncc(Br)c1O)c1ccon1	105.3
N#Cc1cn[nH]c1NCc1cc(I)cc(I)c1O	104.4
CCOCCNc1nc(C2CCCC2)nc2c1cnn2C	15.61
Cc1ncsc1C(=O)N1CCc2nnc(C3CCCCN3C)n2CC1 (stereo not drawn)	8.689
Cc1cc(O)c(OCC(=O)/N=c2\[nH]c(C)c(C)s2)cn1	27.09
N#CCCCn1nnnc1Cc1ccc(Br)cc1	19.45
CNC(=O)c1cc2ccccc2n1C	-0.05075
O=C(c1ccc(-n2cnnc2)cc1)N1CCCC(n2ccnc2)C1 (stereo not drawn)	15.63
CCc1ncc2c(n1)CN(Cc1nc(-c3ccco3)oc1C)CC2	-14.23
Cc1nn(C)c(N(C)C)c1CNCC(O)COc1ccccc1.Cl (stereo not drawn)	25.02
O=C(C[C@@H]1COC[C@H]2CN(Cc3ccccn3)C[C@@H]12)N1CCOCC1.O=C(O)C(F)(F)F.O=C(O)C(F)(F)F	6.339
CC(C)c1nc(-c2cc(C(=O)O)c3ccccn23)cs1	89.3
Cc1nc2c(c(C)c1CC(=O)Nc1ccnn1C(C)C)c(=O)[nH]n2C	-6.05
COc1ccccc1NC(=O)CC(C)NCc1scnc1C (stereo not drawn)	-11.77
NC(=O)C1CN(C(=O)Nc2cc(Cl)cc(Cl)c2)CCO1 (stereo not drawn)	103.4
N#Cc1ccc(N2CCC3(CC2)CC(OCc2cccnc2)CO3)cc1.O=C(O)C(F)(F)F (stereo not drawn)	25.8
Fc1cnc(N2CCOC3(CCN(Cc4ccsc4)CC3)C2)nc1.O=C(O)C(F)(F)F.O=C(O)C(F)(F)F	103.8
Cc1nn(C)c(N(C)C)c1CNCc1ccnc(N2CCOCC2)c1	31.35
O=C(NCCC1COc2ccccc2O1)c1ccc(-c2cn[nH]c2)nc1 (stereo not drawn)	4.189

Structure (SMILES)	Percent Effect [%]
Cc1cc(C)n(C2CN(Cc3nc4cc(Cl)ccc4n3C)C2)n1	-28.71
COCCC1COC2(CCN(C(=O)c3ccncc3)CC2)C1.O=C(O)C(F)(F)F (stereo not drawn)	-13.79
O=C(NCCn1ccnc1)c1cccc(Br)c1	9.854
CN(CCn1nc2ccccn2c1=O)CC(=O)NC1CC1	-0.7088
CN1CCOC(c2cncc(CCC(=O)N(C)C)n2)C1 (stereo not drawn)	-44.27
CC(O)CCN(C)C(=O)Nc1cc(F)cc(Br)c1 (stereo not drawn)	23
Cl.O=C(NC1CCCC1)c1ccnc(C2CCNCC2)c1	56.56
COc1cccc(N2CCN(Cc3ncc[nH]3)CC2=O)c1	-18.02
Cc1ccc(-c2nc(CN3CC(n4nc(C)cc4C)C3)no2)cc1	102.5
O=C(CCCOCc1ccccc1)N1CCCC(c2ncc[nH]2)C1 (stereo not drawn)	18.83
Cc1nc(C2CCCN2CC(=O)Nc2cc(C(C)(C)C)nn2C)no1 (stereo not drawn)	-17.86
CCCc1nnc(N2CCN(c3ccccc3F)CC2)o1	-12.77
COCCNS(=O)(=O)c1ccc(CNc2ncccc2C#N)cc1	9.617
Fc1cccc(N2CCCC3(CN(Cc4ccccn4)CCO3)C2)c1.O=C(O)C(F)(F)F.O=C(O)C(F)(F)F.O=C(O)C(F)(F)F (stereo not drawn)	43.65
CC(=O)N1CCN(c2cnccn2)CC(CO)C1 (stereo not drawn)	10.91
COCCCN1C(=O)CC(N2CCN(c3ccc(F)cc3)CC2)C1=O (stereo not drawn)	4.554
CC(=O)N[C@@H]1CN(c2nc(CO)cs2)C[C@H]1c1ccc(C)o1	3.039
Br.O=C(CN(C1=NCCCC1)c1ccccc1)c1ccc2c(c1)OCCO2	22.49
COc1cccc(-c2cc(C(=O)N3N=C(C)CC3(O)C(F)F)[nH]n2)c1 (stereo not drawn)	21.19
Cc1nonc1CNC(=O)C(C)Oc1ccccc1F (stereo not drawn)	47.11
CCc1noc(CN2CCN(CC(O)c3ccccc3)CC2)n1 (stereo not drawn)	-1.918
CC1CCN(C(=O)C2CC(=O)N(c3cnn(C(C)C)c3)C2)CC1 (stereo not drawn)	-3.187
Cc1noc(C)c1CN1C[C@@H](C(=O)O)[C@H](c2ccccc2)C1	23.54
CCCn1c(C)c(CC(=O)N[C@H](C)C(=O)OC)c2c1CC(C)(C)CC2=O	46.36
CC(C)N(C)S(=O)(=O)N(Cc1cccs1)Cc1cccs1	53.57
Cc1ccc(CN2CCc3onc(C(=O)NCCN(C)C)c3C2)o1.O=C(O)C(F)(F)F.O=C(O)C(F)(F)F	6.093

Structure (SMILES)	Percent Effect [%]
COc1ncc(-c2cc(NC3CCCC3)nc3[nH]ccc23)c(OC)n1	89.73
O=C(CCn1c(=O)oc2ccccc21)NCC(O)c1ccccc1 (stereo not drawn)	-6.039
O=C(NCc1ccco1)[C@@H]1CCO[C@@H]2CCN(c3ncccn3)C[C@@H]21.O=C(O)C(F)(F)F	-22.51
Cc1csc(N2CCN(C(=O)c3c(C)oc(C)c3C)CC2)n1	16.26
Cc1noc(C)c1-c1nc(N(C)C)ncc1-c1cnccn1	-5.73
O=C(N[C@H]1CN(c2ccncc2)C[C@@H]1C1CC1)C1CCOCC1	6.471
Cc1nnsc1C(=O)N1CCC(c2nc3ccccc3[nH]2)CC1	0.6445
c1cncc(O[C@H]2COCCN(C3CCC3)C2)c1	18.67
CSC(C)CCN(Cc1ccccn1)Cc1sccc1C (stereo not drawn)	52.37
c1cnc2[nH]c(C3CCCC3)c(CN3CCOCC3)c2c1	24.1
COCc1cccc(NC(=O)N(C)Cc2ncc(C)c(OC)c2C)c1	-1.951
COc1cccc(N2CCN(Cc3cc(C)cc(F)c3)CC2=O)c1	45.53
Cc1ccc(Cl)cc1N1CCN(CC(=O)NCc2ccco2)CC1	15.76
O=C1COc2cc(C(=O)NS(=O)(=O)c3ccc(F)c(F)c3)ccc2N1	-19.76
Cc1cc(C(F)(F)F)n2nc(C3CCN(S(=O)(=O)N(C)C)CC3)cc2n1	-8.533
N#Cc1ccc(C(=O)N2CCC3(CC2)CC3)cc1	-6.813
O=C(NCCc1cc(N2CCOCC2)nc(N2CCCC2)n1)C1CC1	50.32
O=C(O)C(F)(F)F.O=C1COC2(COCCN(Cc3ccsc3)C2)CN1c1ccoc1 (stereo not drawn)	-47.88
Cc1nc(C)n(CC2CCCN(CCOc3ccccc3F)C2)n1 (stereo not drawn)	-21.82
CN(C)S(=O)(=O)N1CCN(c2ccnc(N3CCCCC3)n2)CC1	38.93
CC(C)N(CCNc1nc(C2CCCC2)nc2c1cnn2C)C(C)C	95.65
CC(Nc1ccc2c(c1)CCC2)c1nc(C2CC2)no1 (stereo not drawn)	27.18
O=C(O)C(F)(F)F.O=C1Nc2ccccc2C12CCN(Cc1cccs1)CC2	50.44
COCCOc1ccc(NC(=O)N(CCO)C2CC2)cn1	5.522
Fc1ccccc1-c1cccc(C2CCCN(C3CCOCC3)C2)n1 (stereo not drawn)	36.89
